# About 1,200 (55%) of roughly 2,200 compounds were called active. No cut-off is given here; in the data, nearly all actives have IC50 up to about 92 µM. The set was probably picked from earlier hits. Some of the results follow.
# Test: counter assay for TAg ATPase ADP read-out – biochemical, ADP-Hunter, fluorescence, counter-screen (AID 2501);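 note: purified T antigen ATPase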
# Details: series mostly up to 100 µM
row,Compound,IC50
1,CCCc1cc(=O)[nH]c(Nc2ccc(O)cc2)n1,3.17 µM (active)
2,CCN(CC)c1ccc(NC(=O)COC(=O)c2cccs2)cc1,7.51 µM (active)
3,Cc1occc1-c1nnc(SCC(=O)c2ccccc2)n1CC1CCCO1 (stereo not given),inactive
4,CCn1c(SCc2ccc(C(=O)Nc3nccs3)cc2)nnc1-c1ccc(NC(C)=O)cc1,inactive
5,C/C(=N/NS(=O)(=O)c1cccc([N+](=O)[O-])c1)c1c[nH]c2ccccc12,9.39 µM (active)
6,CN(C)c1ccc(NC(=O)Cn2ncn3c(cc4ccccc43)c2=O)cc1,10.4 µM (active)
7,CCC(=Nc1ccccc1O)C1=C(O)CC(c2ccccc2)CC1=O (stereo not given),8.32 µM (active)
8,COc1cc(SC)ccc1C(=O)N1CCN(Cc2ccccc2)CC1,inactive
9,Cc1ccc(C(=O)N2CCN3C(=O)c4ccccc4C23c2ccccc2)cc1 (stereo not given),inactive
10,CCOC(=O)c1[nH]c2ccccc2c1NC(=S)Nc1cccc(C)c1C,29 µM (active)
11,O=C(OCC1O[C@@H](OC(=O)c2cc(O)c(O)c(O)c2)[C@@H](OC(=O)c2cc(O)c(O)c(O)c2)[C@@H](OC(=O)c2cc(O)c(O)c(O)c2)[C@@H]1OC(=O)c1cc(O)c(O)c(O)c1)c1cc(O)c(O)c(O)c1 (stereo not given in full),inactive
12,CC(=O)CSc1nc(C(F)(F)F)cc(=O)n1-c1ccccc1,inactive
13,Clc1ccccc1CSc1nnc(-c2ccco2)c(-c2ccco2)n1,inactive
14,COc1ccc2c(c1)C(=O)Cc1ccccc1O2,inactive
15,Cc1ccc(NC(=O)C(CC(C)C)NC(N)=O)cc1Cl (stereo not given),inactive
16,O=C(Nc1ccccc1F)c1coc(=O)c(Br)c1,inactive
17,O=S(=O)(NC1=NCCCCC1)c1ccc2sc(NS(=O)(=O)c3ccc4ccccc4c3)nc2c1,inactive
18,CCN(CC)c1ccc(NC(=O)c2cccnc2)cc1,8.35 µM (active)
19,CCn1c(C)nc2cc(C(=O)N/N=C/c3ccc(OC)c(O)c3)ccc21,3.58 µM (active)
20,CN(C)c1ccc(NC(=O)CSc2nnc(-c3cnccn3)n2C)cc1,7.11 µM (active)

row,Compound,IC50
1,COc1ccccc1N1CCN(C(=O)C2CCN(S(=O)(=O)c3ccc(C)cc3)CC2)CC1,inactive
2,Cc1cc(NS(=O)(=O)c2ccc(NC(=O)Nc3ccc4c(c3)OCO4)cc2)no1,inactive
3,Cc1ccc(/C=N/n2c(-c3ccco3)n[nH]c2=S)cc1,16.5 µM (active)
4,Cn1ncc2nnn(-c3ccccc3)c(=O)c21,inactive
5,O=C1ON=C(c2ccccc2)/C1=C\c1ccco1,inactive
6,COc1cc(/C=C2\SC(c3ccc(C)cc3)=NC2=O)cc(OC)c1O,2.62 µM (active)
7,O=C(Nc1ccc(O)cc1)/C(=C\c1cccs1)NC(=O)c1ccccc1,8.43 µM (active)
8,COc1ccc(N2CSC3=C(C#N)C(c4ccc(OC)c(OC)c4)CC(=O)N3C2)c(OC)c1 (stereo not given),24.8 µM (active)
9,O=C1/C(=C/c2ccco2)SC(=S)N1CCC(=O)N1CCCCC1CCO (stereo not given),inactive
10,O=c1[nH]c(=O)c2nnc(N/N=C\c3ccc(O)cc3)nc2[nH]1,7.96 µM (active)
11,CC(C)(C)c1cc[n+](C2=C([O-])c3ccccc3C(=O)/C2=N\S(=O)(=O)c2ccccc2)cc1,inactive
12,COc1cc(/C=c2\sc3n(c2=O)CCCN=3)ccc1O,4.98 µM (active)
13,CCOc1ccc(N2CSC3=C(C#N)C(c4ccco4)CC(=O)N3C2)cc1 (stereo not given),10.4 µM (active)
14,Oc1ccc(-c2cn3ccccc3n2)cc1O,5.62 µM (active)
15,Cc1cc(C(=O)NNC(=O)CN2C(=O)NC(C)(c3ccccc3)C2=O)c(C)o1 (stereo not given),inactive
16,O=C1ON=C(c2ccccc2)/C1=C/c1ccc(OS(=O)(=O)c2ccccc2)cc1,inactive
17,CC(=O)NS(=O)(=O)c1ccc(N=c2ssc3c2-c2cc(C)ccc2NC3(C)C)cc1,74.3 µM (active)
18,CN(Cc1ccno1)Cc1cn(C)nc1-c1ccc(Oc2ccccc2)cc1,inactive
19,CC(Nc1ccc(N2CCOCC2)cc1)C(=O)N1c2ccccc2CC1C (stereo not given),8.86 µM (active)
20,CN1C(=O)NC(c2ccc(O)cc2)C2=C1CN(c1ccc(O)cc1)C2=O (stereo not given),4.84 µM (active)

row,Compound,IC50
1,CCN(CC)c1ccc(NC(=O)C2CC(=O)N(Cc3ccccc3)C2)cc1 (stereo not given),5.88 µM (active)
2,N=c1c2c(ncn1CCCO)Oc1ccc3ccccc3c1C2c1ccccc1 (stereo not given),inactive
3,COc1ccccc1N1C(=O)C=C(Sc2nc(C)cc(C)n2)C1=O,inactive
4,COc1cc(/C=N/NC(=O)Cn2nnc3ccccc32)ccc1O,2.86 µM (active)
5,CCn1c(/C=C/c2c(C)[nH]c3ccccc23)nc2ccccc2c1=O,inactive
6,Cc1ccc(C2=NC(=O)/C(=C/c3cc(O)c(O)c(Br)c3)S2)cc1,11 µM (active)
7,O=c1c2ccccc2[nH]c2ccc(O)cc12,5.13 µM (active)
8,Cc1ccc(CNc2ccc3c(c2)ncn3C(C)C)cc1,12.7 µM (active)
9,O=C(O)c1ccc(Nc2cc(Cl)c3nonc3c2[N+](=O)[O-])cc1,inactive
10,Cc1ccc(S(=O)(=O)/N=C2/NC(=O)/C(=C\c3ccco3)S2)cc1,inactive
11,CCNC(=S)Nc1cc(OCC)c(N2CCOCC2)cc1OCC,4.1 µM (active)
12,Cc1cc2c(N=O)c(NO)ccc2[nH]1,24.4 µM (active)
13,O=C(COc1ccc2c(-c3ccccc3)cc(=O)oc2c1)N[C@@H](Cc1c[nH]c2ccc(O)cc12)C(=O)O,31.3 µM (active)
14,Cn1c(SCC(=O)c2ccc(O)c(O)c2)nnc1-c1cccs1,15.9 µM (active)
15,Cc1ccc(N=c2oc3cc(O)ccc3cc2C(N)=O)cc1,17.1 µM (active)
16,CC(=O)NCCC1CCCCN1Cc1nc(Cc2cccc(C(F)(F)F)c2)no1 (stereo not given),inactive
17,Cc1c(-c2ccccc2)oc2c(C(=O)OCC(=O)Nc3ccc(C(N)=O)cc3)cccc2c1=O,inactive
18,N=c1c[n+](N2CCOCC2)[n-]o1,inactive
19,CCSC1(SCC)N=C(N)C2(C#N)C(c3ccc(OC)c(OC)c3OC)C12C#N (stereo not given),96.4 µM (active)
20,O=C(CSc1nc2ccccc2n1CCc1ccccc1)c1ccc(O)c(O)c1,43.4 µM (active)

# Source: PubChem BioAssay AID2501 (Southern Research Specialized Biocontainment Screening …, 2010)
